According to the supplement of paper PMC11732987, “Enantioselective OTUD7B fragment discovery through chemoproteomics screening and high-throughput optimisation” (Communications Chemistry, 2025):

Tests used:
Test in all cases: log2 ratio of Biotin-Ahx-Ub-VS probe labelling (fragment/DMSO); higher = less target engagement (more negative = stronger competition), active = hit call of the paper (q ≤ 0.05, log2 ratio ≤ -1)
Details in all cases: compound concentration: 200 uM; treatment time: 3 h
[1] = target: T1, USP19 (UniProt O94966)
T1 sequence (whole entry): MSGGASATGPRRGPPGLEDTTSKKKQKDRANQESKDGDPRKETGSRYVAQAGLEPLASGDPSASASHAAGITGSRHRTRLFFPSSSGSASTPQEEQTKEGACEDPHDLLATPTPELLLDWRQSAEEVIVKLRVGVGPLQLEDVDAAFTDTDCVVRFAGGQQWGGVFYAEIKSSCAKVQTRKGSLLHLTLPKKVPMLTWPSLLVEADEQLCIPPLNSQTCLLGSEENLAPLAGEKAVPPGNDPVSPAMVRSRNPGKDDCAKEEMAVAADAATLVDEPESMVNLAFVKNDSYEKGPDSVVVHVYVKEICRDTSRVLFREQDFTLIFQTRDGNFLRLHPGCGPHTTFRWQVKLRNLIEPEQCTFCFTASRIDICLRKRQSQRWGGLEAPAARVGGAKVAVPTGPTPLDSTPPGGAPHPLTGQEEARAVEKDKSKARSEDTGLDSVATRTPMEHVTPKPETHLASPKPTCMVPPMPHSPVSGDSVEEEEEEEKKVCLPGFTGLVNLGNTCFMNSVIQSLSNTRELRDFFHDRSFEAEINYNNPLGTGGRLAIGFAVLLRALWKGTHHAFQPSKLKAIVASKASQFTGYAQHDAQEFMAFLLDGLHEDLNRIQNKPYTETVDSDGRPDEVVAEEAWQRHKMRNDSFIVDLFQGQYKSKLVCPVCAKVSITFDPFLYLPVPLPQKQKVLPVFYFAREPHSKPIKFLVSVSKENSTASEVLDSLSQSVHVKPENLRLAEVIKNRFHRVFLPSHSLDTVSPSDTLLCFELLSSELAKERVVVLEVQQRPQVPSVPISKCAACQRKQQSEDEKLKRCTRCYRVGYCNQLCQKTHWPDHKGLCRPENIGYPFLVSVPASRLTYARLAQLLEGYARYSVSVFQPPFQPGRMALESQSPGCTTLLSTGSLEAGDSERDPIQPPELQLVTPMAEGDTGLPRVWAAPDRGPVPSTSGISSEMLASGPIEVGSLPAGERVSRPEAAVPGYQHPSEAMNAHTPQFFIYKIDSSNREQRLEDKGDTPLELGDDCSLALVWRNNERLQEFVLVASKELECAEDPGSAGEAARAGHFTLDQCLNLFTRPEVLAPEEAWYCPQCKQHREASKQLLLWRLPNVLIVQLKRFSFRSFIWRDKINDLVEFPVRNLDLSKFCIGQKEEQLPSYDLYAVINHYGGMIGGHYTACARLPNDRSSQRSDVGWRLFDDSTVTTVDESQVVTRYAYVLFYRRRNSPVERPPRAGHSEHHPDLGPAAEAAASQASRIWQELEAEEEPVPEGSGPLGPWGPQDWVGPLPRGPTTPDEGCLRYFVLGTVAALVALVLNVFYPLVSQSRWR
Method in brief: (§1)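 HEK293T lysate, 495 µg per sample in Tris/CHAPS/IGEPAL buffer with protease inhibitors, was treated in triplicate with fragment at 200 µM or vehicle for 3 h and then with Biotin-Ahx-Ub-VS at 0.5 µM final for 1 h. Labelled DUBs were NeutrAvidin-enriched, digested with LysC and trypsin, and run by diaPASEF LC-MS/MS. Spectronaut label-free quantities were global-median-normalised, and values are average log2 fragment/vehicle ratios by unpaired t-test on proteins with ≥2 unique peptides.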

[2] = target: T2, USP22 (UniProt Q9UPT9)
T2 sequence (whole entry): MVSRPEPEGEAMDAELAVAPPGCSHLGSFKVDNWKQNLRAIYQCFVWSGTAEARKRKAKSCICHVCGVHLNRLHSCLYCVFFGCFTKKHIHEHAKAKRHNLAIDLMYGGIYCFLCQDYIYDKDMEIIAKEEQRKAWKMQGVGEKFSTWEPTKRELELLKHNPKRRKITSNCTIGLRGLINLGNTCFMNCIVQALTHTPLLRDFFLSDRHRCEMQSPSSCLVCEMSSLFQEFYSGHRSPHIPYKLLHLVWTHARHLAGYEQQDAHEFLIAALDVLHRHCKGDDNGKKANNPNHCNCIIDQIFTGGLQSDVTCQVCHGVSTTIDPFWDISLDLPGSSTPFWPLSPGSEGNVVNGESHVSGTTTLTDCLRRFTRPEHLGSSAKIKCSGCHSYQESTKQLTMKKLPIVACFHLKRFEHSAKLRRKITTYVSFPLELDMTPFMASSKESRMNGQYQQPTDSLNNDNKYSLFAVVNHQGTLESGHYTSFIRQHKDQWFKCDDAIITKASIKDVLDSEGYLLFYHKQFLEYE
Method in brief: as §1

[3] = target: USP24 (UniProt Q9UPU5)
Method in brief: as §1

[4] = target: T3, USP25 (UniProt Q9UHP3)
T3 sequence (whole entry): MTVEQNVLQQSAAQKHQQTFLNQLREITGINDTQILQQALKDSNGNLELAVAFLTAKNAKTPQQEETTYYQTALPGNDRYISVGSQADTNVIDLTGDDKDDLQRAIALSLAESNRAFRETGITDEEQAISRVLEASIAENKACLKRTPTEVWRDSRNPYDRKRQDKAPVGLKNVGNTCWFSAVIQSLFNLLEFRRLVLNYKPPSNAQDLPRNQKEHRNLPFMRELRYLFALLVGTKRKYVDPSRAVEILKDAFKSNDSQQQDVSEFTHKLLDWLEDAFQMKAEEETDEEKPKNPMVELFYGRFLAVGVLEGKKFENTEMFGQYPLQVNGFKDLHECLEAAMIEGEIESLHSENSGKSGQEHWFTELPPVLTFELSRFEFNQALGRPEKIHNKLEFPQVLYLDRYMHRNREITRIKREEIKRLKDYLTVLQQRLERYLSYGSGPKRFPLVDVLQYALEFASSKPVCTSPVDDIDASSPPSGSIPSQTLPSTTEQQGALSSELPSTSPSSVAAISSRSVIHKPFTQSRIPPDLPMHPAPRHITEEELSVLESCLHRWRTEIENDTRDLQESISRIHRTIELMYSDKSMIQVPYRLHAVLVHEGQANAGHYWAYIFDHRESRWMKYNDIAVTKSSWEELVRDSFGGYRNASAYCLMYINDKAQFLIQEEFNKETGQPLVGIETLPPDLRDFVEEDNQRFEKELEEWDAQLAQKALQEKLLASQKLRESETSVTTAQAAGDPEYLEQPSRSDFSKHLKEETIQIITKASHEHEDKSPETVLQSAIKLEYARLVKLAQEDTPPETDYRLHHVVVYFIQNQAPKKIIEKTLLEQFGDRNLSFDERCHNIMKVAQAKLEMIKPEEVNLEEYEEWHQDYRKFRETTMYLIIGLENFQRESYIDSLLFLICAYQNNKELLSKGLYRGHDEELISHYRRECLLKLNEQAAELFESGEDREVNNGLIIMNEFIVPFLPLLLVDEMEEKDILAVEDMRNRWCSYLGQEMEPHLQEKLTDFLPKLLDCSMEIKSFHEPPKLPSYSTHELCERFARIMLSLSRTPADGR
Method in brief: as §1

[5] = target: T4, USP28 (UniProt Q96RU2)
T4 sequence (whole entry): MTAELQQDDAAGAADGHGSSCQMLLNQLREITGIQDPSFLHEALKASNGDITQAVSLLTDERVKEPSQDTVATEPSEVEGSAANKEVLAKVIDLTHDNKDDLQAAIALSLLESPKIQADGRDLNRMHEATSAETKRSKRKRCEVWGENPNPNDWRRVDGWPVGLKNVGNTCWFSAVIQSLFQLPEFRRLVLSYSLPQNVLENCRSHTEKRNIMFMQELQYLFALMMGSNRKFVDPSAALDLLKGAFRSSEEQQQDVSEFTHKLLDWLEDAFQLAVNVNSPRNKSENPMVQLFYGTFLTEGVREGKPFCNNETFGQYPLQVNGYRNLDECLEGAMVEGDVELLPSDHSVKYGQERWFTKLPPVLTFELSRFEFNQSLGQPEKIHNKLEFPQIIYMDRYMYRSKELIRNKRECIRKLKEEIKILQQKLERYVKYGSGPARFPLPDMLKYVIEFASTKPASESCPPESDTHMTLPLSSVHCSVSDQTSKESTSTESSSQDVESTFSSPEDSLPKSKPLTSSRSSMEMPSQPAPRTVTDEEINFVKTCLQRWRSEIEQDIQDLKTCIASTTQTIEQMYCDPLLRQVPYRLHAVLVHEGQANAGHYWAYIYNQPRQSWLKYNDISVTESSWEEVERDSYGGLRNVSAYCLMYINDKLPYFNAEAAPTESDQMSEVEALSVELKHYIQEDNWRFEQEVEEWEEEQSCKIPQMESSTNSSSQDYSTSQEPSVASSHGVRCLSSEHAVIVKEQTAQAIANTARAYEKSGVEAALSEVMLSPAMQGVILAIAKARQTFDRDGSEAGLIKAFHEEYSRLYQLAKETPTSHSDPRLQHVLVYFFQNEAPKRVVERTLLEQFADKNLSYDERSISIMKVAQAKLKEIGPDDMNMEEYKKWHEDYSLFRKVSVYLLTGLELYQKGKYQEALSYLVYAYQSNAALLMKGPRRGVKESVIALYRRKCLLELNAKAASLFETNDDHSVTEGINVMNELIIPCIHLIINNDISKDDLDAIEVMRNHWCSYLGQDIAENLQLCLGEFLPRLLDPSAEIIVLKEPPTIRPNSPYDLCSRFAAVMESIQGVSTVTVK
Method in brief: as §1

Measured: log2 ratio of Biotin-Ahx-Ub-VS probe labelling

USP24, sequence (Q9UPU5 whole entry): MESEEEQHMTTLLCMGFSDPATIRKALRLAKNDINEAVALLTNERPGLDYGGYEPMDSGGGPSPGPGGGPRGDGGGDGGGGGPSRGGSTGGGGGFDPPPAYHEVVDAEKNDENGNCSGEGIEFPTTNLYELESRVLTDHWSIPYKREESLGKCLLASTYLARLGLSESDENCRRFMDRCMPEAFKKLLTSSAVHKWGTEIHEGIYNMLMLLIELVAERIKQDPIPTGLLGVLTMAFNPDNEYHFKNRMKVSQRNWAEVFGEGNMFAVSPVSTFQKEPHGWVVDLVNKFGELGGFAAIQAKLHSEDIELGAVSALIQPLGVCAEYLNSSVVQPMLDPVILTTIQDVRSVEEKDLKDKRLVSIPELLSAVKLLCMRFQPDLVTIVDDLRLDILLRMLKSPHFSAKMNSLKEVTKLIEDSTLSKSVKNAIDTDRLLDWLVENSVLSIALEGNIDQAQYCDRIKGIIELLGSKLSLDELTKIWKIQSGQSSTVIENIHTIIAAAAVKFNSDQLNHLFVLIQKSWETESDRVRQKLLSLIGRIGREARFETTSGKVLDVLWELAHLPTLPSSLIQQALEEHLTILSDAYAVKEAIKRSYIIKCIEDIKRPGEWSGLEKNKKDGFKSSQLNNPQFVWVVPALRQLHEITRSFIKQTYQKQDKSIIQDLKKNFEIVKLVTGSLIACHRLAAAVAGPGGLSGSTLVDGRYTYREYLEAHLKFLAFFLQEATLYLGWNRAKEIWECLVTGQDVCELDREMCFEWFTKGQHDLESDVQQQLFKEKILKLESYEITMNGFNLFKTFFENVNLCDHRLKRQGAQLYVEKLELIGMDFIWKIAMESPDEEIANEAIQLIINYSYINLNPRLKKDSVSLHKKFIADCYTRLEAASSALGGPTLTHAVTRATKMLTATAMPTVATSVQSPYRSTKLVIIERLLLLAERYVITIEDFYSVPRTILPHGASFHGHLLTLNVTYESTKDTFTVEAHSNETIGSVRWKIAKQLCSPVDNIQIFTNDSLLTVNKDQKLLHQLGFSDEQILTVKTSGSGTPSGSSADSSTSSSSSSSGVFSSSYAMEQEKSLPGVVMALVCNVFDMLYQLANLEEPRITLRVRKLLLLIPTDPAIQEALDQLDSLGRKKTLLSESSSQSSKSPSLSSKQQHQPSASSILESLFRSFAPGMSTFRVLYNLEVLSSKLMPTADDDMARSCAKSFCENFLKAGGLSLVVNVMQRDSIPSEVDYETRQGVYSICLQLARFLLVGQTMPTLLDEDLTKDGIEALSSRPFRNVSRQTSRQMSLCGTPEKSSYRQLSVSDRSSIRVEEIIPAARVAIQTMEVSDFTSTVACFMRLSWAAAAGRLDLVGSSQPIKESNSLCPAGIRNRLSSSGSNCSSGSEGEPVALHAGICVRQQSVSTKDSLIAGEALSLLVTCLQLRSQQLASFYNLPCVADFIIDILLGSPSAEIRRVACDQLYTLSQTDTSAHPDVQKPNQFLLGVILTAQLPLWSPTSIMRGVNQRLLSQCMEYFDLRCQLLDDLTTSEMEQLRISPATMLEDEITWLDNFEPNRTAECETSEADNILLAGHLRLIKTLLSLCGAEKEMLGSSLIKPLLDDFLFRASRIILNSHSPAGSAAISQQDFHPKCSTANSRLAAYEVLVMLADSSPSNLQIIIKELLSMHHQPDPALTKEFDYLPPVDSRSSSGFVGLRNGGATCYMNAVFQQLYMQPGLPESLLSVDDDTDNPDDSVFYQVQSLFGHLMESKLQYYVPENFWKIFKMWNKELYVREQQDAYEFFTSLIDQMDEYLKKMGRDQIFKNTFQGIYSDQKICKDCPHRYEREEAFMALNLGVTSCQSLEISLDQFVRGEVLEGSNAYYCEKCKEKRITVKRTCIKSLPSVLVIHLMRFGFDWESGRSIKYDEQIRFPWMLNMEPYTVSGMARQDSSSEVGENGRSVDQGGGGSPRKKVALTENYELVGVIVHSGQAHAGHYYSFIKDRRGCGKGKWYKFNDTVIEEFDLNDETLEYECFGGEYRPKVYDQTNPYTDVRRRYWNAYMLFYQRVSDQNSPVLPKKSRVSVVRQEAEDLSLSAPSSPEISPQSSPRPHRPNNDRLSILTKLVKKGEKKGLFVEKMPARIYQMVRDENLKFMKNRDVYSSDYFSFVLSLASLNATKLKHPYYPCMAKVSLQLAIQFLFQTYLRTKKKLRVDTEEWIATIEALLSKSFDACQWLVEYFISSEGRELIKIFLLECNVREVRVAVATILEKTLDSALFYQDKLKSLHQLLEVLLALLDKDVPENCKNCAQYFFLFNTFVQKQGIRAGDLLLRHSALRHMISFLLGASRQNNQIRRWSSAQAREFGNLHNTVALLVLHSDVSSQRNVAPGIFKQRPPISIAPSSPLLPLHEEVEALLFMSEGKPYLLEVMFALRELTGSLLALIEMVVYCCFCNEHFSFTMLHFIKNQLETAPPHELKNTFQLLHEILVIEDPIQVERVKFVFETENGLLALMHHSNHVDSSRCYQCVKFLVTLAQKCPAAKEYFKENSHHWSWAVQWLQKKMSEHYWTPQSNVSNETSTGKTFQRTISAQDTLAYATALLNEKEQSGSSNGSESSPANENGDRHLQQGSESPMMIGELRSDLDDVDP

Cl.O=C(CCl)N1CCn2cncc2C1
inactive: [1] -0.443 | [2] -0.0616 | [3] -0.129 | [4] -0.134 | [5] -0.354
